High-throughput results (PubChem)
ELG1 genotoxic: inducers of genotoxicity in HEK293T ELG1-luciferase cells | HEK293T ELG1-luciferase reporter, luminescence, 16 h | Potency, µM (titrated, usually from 46 µM), inactives show at the highest dose activity change, positive = activation, hits mostly activators | 330,000 tested, 1.3% active | AID 504466; also: % of control where 0% means no effect; nearly all actives have a fitted effect of over 60% in size
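Quantitative HTS format in 1536-well plates. HEK293T ELG1-luciferase reporter cells receive test compound and are incubated 16 hr at 37 °C, 5% CO2; ONE-Glo added, 30 min room temperature, then luminescence read.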
Luc counter: counter-screen: inhibitors of Kinase-Glo firefly luciferase. Q27757. Kinase-Glo luciferase, ATP luminescence, 8 min. Potency, µM (titrated, usually from 38.3 µM), for inactives: top-dose activity change, negative = inhibition, most hits filed as inhibitors. 200,000 tested, 0.28% active; also: % is scaled to controls: 0 for no effect and ±100 for the full control effect; nearly all actives have a fitted effect of over 60% in size
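Substrate mix (final 50 mM imidazole pH 7.2, 50 mM KCl, 7 mM MgCl2, 10 uM ATP, 0.01% Tween 20, 0.05% BSA) plus pin-tool compound, then Kinase-Glo detection mix; 8 min ambient, luminescence read.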
Rab9 promoter act: activates the Rab9 promoter; Huh7 Rab9 promoter-luciferase reporter, luminescence, 24 h; Potency, µM (doses to about 9.22 µM), for inactives: at the highest dose activation, negative = inhibition, most hits filed as activators; 320,000 tested, 2.8% active; AID 485297; also: % of control where 0% means no effect; nearly all actives have a fitted effect of over 60% in size
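Promoter activation is measured as luciferase luminescence in Huh7 cells stably transfected with a Rab9 promoter–luciferase construct, following 24 h compound exposure at 37 °C and 10 min reagent incubation at ambient temperature.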
FLuc counter: counter-screen for miR-21 project: firefly luciferase inhibitors or activators. P08659. purified FLuc, Km substrates, luminescence inhibition. Potency, µM (titrated, usually from 57.5 µM), for the others: at the top dose activity change, negative = inhibition, hits mostly inhibitors. 360,000 tested, 6.9% active;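 also: plate controls were vehicle for no effect and reference inhibitor for full effect; nearly all actives have a fitted effect of over 55% in size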
Target sequence (P08659 whole entry, looked up): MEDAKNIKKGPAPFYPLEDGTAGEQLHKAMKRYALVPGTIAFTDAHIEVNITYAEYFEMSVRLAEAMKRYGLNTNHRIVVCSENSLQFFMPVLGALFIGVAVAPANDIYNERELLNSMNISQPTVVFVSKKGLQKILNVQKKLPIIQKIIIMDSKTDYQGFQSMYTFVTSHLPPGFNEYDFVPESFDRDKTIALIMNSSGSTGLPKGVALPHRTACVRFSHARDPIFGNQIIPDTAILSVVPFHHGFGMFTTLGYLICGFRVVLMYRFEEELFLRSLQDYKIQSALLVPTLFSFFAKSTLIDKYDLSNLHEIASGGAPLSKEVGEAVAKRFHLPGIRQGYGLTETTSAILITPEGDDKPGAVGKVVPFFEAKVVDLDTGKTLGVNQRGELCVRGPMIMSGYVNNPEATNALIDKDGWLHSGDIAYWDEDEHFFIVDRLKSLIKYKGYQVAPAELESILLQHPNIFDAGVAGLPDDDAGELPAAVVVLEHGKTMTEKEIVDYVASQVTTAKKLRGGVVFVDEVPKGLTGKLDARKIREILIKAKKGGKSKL
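Purified P. pyralis luciferase (10nM final) with 10uM D-luciferin and 10uM ATP (Km levels) in 50mM Tris acetate pH 7.5, 10mM Mg acetate, 0.01% Tween-20, 0.05% BSA; qHTS 6-point titration, ~60 µM downward; luminescence read.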
NPC1 promoter act: activators of NPC1 promoter; Huh7 NPC1 promoter luciferase reporter, 24 h; Potency, µM (top dose mostly 9.22 µM), inactives show at the highest dose activation, actives largely listed as activators; 320,000 tested, 2.4% active; AID 485313; also: % of control where 0% means no effect; nearly all actives have a fitted effect of over 60% in size
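Stably transfected Huh7 (NPC1 promoter→luciferase), 1500 cells/well in Opti-MEM + 10% FBS, 2 h settle, then compound 24 h at 37 °C. Luminescence after 10 min with Amplite reagent.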
SMN2 splice up: enhancers of SMN2 splice variant expression; HEK293 SMN2-luciferase splicing reporter, luminescence, 30-36 h; 210,000 tested, 2.8% active; Potency, µM (series often up to 46.1 µM), without a hit: top-dose activity change, positive = activation, actives largely listed as activators; also: % of control where 0% means no effect; nearly all actives have a fitted effect of over 55% in size
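qHTS luciferase splicing reporter: luminescence rises when SMN2 exon 7 is included in transfected HEK293 cells. Compound exposure lasted 30-36 h at 37C, with 4.5 mM final sodium butyrate as control, followed by a ONE-Glo read.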
Active calls of the source: *; ? = inconclusive; / = no result given. Hits are enriched below; roughly 7.4% of the tested compounds scored in any of these assays. Calls follow the shape of the dose curve; as a rule, active = well fitted curve in the direction sought with a large enough effect; inconclusive = small, poorly fitted or top-dose-only effect, or another doubt; inactive = no such curve, though single readings can be large; an effect the other way counts as inactive or inconclusive. Potency is read from the fitted curve at half-maximal effect.

SMILES	ELG1 genotoxic	Luc counter	Rab9 promoter act	FLuc counter	NPC1 promoter act	SMN2 splice up
CCNC(=S)NNC(=O)c1cc(CC(C)C)nc2ccccc12	-2.0%	-0.8%	4.7%	?	-8.2%	-17.9%
C(=N\Nc1nc(Nc2ccccc2)nc(N2CCOCC2)n1)/c1c[nH]c2ccccc12	-8.3%	-0.8%	-2.7%	4.26µM*	-1.1%	5.6%
Cc1nc(N2CCCC2)ncc1C(=O)Nc1ccccc1	/	/	/	-7.6%	/	/
c1ccc(NC2=Nc3ccccc3CS2)cc1	?	0.4%	3.16µM*	2.69µM*	1.78µM*	11.2µM*
CCc1cccc(NC(=O)CCc2nc3cccnc3n2-c2ccccc2)c1	/	/	/	-2.2%	/	-15.4%
Cc1cc(=O)[nH]c(SCC(=O)OCc2ccccc2)c1C#N	7.1%	-3.3%	-8.4%	?	1.2%	/
COc1nc(C)ccc1-c1noc(-c2ccco2)n1	?	-12.5%	1.26µM*	3.79µM*	1.41µM*	5.62µM*
COc1ccc(C2C=C(c3ccccc3)Nc3nc(NC(=O)c4cccc([N+](=O)[O-])c4)nn32)cc1 (stereo not drawn)	/	/	/	0.4%	/	/
Cc1nc2c(-c3ccccc3)cnn2c(N2CCOCC2)c1C	6.51µM*	/	1.26µM*	3.01µM*	2.51µM*	/
COc1cccc2cc(C(=O)Nc3ccc(C)cc3)c(=O)oc12	/	/	/	0.379µM*	/	14.3%
c1ccc(-c2cn(CC3CCCCC3)nn2)cc1	?	/	2.24µM*	15.1µM*	3.55µM*	/
Cc1csc(NC(=O)c2cncc(Br)c2)n1	?	-2.1%	1.12µM*	9.53µM*	2.82µM*	12.6µM*
COc1ccccc1NC(=O)c1csc2c1CCCC2	-0.3%	0.7%	-0.8%	19µM*	-0.5%	-17.6%
CCOc1ccc(CCNC(=O)c2ccc(CS(=O)Cc3ccccc3Cl)o2)cc1 (stereo not drawn)	-6.9%	/	8.2%	23.9µM*	13.5%	/
COc1ccc2oc(C(=O)OC/C(O)=C(\C#N)c3nc4ccccc4[nH]3)c(C)c2c1	14.8%	/	-2.2%	2.4%	-2.5%	/
CC(/C=C1\SC(=S)N(NC(=O)c2ccc(O)cc2)C1=O)=C\c1ccccc1	-0.6%	2.7%	2.6%	?	7.2%	?
CCC1CN(C(=O)N2CCC(C(=O)N3CCN(c4cc(C)ccc4C)CC3)CC2)c2ccccc2O1 (stereo not drawn)	/	/	/	1.9µM*	/	/
C#CCN1C(=O)S/C(=C\c2ccc(-c3ccc(C(=O)O)cc3C)o2)C1=O	?	/	2.51µM*	7.57µM*	1.12µM*	/
CCOc1ccc(C(=O)Nc2ccc(N3CCCC3)cc2)cc1	3.5%	0.0%	0.4%	?	0.1%	-7.4%
CC(=O)Nc1ccc(Nc2cc(C)nc3c(-c4ccccc4)cnn23)cc1	1.46µM*	2.1%	?	5.36µM*	?	-32.6%
Cc1ccc(/C=N/NC(=O)c2ccc(N(C)S(=O)(=O)c3ccccc3)cc2)cc1	-37.9%	/	-0.5%	8.49µM*	-1.0%	/
O=C(COC(=O)CNC(=O)c1sc2ccccc2c1Cl)Nc1cc(Cl)cc(Cl)c1	-0.3%	-3.2%	-7.6%	-0.7%	-5.7%	3.8%
C=CCCC(=O)N1CCCC(C(=O)c2cccc(OC)c2)C1 (stereo not drawn)	-0.5%	/	-0.2%	2.3%	3.0%	/
COc1ccc(OCc2cc(C(=O)N(C)Cc3cc(C)no3)no2)c(Cl)c1	?	/	3.98µM*	6.01µM*	2.82µM*	/
CCn1nnnc1SCC(=O)c1ccc(NC(C)=O)cc1	6.3%	-3.9%	26.2%	-11.9%	2.2%	-6.0%
CCOc1cc(/C=N/NC(=O)c2ccc(N(C)S(=O)(=O)c3ccccc3)cc2)ccc1OC	-11.0%	/	1.1%	1.9%	2.5%	/
CC1=CCC2C(=O)N(c3ccc(C)c(Br)c3)C(=O)C2C1 (stereo not drawn)	6.2%	4.6%	2.2%	0.8%	1.3%	-18.9%
N#CC1(NC(=O)CSc2nnc(Nc3ccccc3F)s2)CCCC1	-0.3%	/	15.4%	?	0.6%	/
CCC1CCc2c(sc(NC(=O)c3ccco3)c2C(N)=O)C1 (stereo not drawn)	?	-0.1%	2.82µM*	1.35µM*	?	17.8µM*
